Results taken from the supplement of paper PMC10849652.
Targets with a hit are over-represented here; the source holds about 7,900 in all. About 0.6% of all pairs of compound and target were hits. Values without a mark were called inactive.

Assays:
Assay in all cases: log2 fold change, soluble protein after heating vs DMSO (PISA); higher = thermal stabilisation; K562 cells, 10 uM, 30 min; active = over 0.2 and 3.5 SD of the protein, either way, in both replicates (recomputed)
[1] = compound: CC1=C(C=C(C=C1)NC(=O)C2=CC(=CC=C2)C(C)(C)C#N)NC3=CC4=C(C=C3)N=CN(C4=O)C
In short: (§1)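 For each measurement, 10 μM compound was applied for 30 min to K562 cells at 2×10^6 cells/mL. Aliquots were heated for 3 min across 48°C-58°C, pooled, and extracted in PBS with 0.5% NP-40 at 4°C; the supernatant after 21,000xg for 90 min was soluble protein. This was quantified by TMTpro 16plex LC-MS/MS with channel sums equalised, and thermal stability was reported relative to control samples from duplicates, on a log2 fold-change scale.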

[2] = compound: CC1=C(C=C(C=C1)NC(=O)C2=CC(=CC=C2)N(C)C)NC(=O)C3=CC=C(C=C3)O
In short: as §1

[3] = compound: CC1=CC=C(C=C1)SC2=C3C=C(SC3=CN=C2)C(=O)N
In short: as §1

[4] = compound: CC1=NC(=CC=C1)C2=C(N=C(N2)C(C)(C)C)C3=CC4=NC=CN=C4C=C3
In short: as §1

Nexturastat A = compound: CCCCN(Cc1ccc(C(=O)NO)cc1)C(=O)Nc1ccccc1 [Nexturastat A]
In short: as §1

vemurafenib = compound: CCCS(=O)(=O)Nc1ccc(F)c(C(=O)c2c[nH]c3ncc(-c4ccc(Cl)cc4)cc23)c1F [vemurafenib]
In short: as §1

[5] = compound: CCCS(=O)(=O)Nc1ccc(F)c(C(=O)c2c[nH]c3ncc(Cl)cc23)c1F
In short: as §1

[6] = compound: CCCc1cc(C)[nH]c(=O)c1CNC(=O)c1cc(-c2ccnc(N3CCN(C)CC3)c2)cc2c1cnn2C(C)C
In short: as §1

givinostat = compound: CCN(CC)Cc1ccc2cc(COC(=O)Nc3ccc(C(=O)NO)cc3)ccc2c1 [givinostat]
In short: as §1

barasertib = compound: CCN(CCCOc1ccc2c(Nc3cc(CC(=O)Nc4cccc(F)c4)[nH]n3)ncnc2c1)CCOP(=O)(O)O [barasertib]
In short: as §1

[7] = compound: CC[C@@H]1C(=O)N(C)c2cnc(Nc3ccc(C(=O)NC4CCN(C)CC4)cc3OC)nc2N1C1CCCC1
In short: as §1

volasertib = compound: CC[C@@H]1C(=O)N(C)c2cnc(Nc3ccc(C(=O)N[C@H]4CC[C@H](N5CCN(CC6CC6)CC5)CC4)cc3OC)nc2N1C(C)C [volasertib]
In short: as §1

[8] = compound: CC[C@H](C)N1C=C(C2=C(C=C(C=C21)C3=CN=C(C=C3)N4CCNCC4)C(=O)NCC5=C(C=C(NC5=O)C)C)C
In short: as §1

epoxomicin = compound: CC[C@H](C)[C@@H](C(=O)N[C@@H]([C@@H](C)O)C(=O)N[C@@H](CC(C)C)C(=O)[C@]1(CO1)C)NC(=O)[C@H]([C@@H](C)CC)N(C)C(=O)C [epoxomicin]
In short: as §1

[9] = compound: CCn1c(C(=O)N(C2CC2)C2CC2)cc2c3c(ncn3C)c(Nc3cc(C)n(C)n3)nc21
In short: as §1

[10] = compound: CCn1cc(-c2ccnc3[nH]c(-c4cccc(CN(C)C)c4)cc23)c(-c2ccc(NC(=O)N(C)C)cc2)n1
In short: as §1

[11] = compound: CN(C)CC(=O)Nc1ccc2[nH]c(=O)c3ccccc3c2c1
In short: as §1

rosiglitazone = compound: CN(CCOC1=CC=C(C=C1)C[C@H]2C(=O)NC(=O)S2)C3=CC=CC=N3 (racemic) [rosiglitazone]
In short: as §1

[12] = compound: CN1C2=C(C3=C1C(=O)N(N=C3)CC4=CC(=CC=C4)N)SC(=C2)S(=O)C
In short: as §1

[13] = compound: CN1CCC(CNc2ccc3ncc(-c4cccc(OC(F)(F)F)c4)n3n2)CC1
In short: as §1

Sequence of UniProt Q8NHZ8 (Q8NHZ8 whole entry, looked up): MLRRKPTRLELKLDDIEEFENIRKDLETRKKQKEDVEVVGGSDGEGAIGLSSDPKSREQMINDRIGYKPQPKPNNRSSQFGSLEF
Sequence of UniProt A6NHX0 (A6NHX0 whole entry, looked up): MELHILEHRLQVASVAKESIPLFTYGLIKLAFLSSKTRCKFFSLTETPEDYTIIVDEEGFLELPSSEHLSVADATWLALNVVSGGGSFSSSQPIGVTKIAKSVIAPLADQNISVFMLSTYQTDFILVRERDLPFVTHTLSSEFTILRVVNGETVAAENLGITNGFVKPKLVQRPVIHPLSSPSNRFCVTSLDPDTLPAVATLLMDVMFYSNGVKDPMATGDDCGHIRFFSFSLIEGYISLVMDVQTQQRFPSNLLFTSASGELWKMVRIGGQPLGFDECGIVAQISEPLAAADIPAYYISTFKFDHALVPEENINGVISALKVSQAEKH
Sequence of UniProt Q96JB5 (Q96JB5 whole entry, looked up): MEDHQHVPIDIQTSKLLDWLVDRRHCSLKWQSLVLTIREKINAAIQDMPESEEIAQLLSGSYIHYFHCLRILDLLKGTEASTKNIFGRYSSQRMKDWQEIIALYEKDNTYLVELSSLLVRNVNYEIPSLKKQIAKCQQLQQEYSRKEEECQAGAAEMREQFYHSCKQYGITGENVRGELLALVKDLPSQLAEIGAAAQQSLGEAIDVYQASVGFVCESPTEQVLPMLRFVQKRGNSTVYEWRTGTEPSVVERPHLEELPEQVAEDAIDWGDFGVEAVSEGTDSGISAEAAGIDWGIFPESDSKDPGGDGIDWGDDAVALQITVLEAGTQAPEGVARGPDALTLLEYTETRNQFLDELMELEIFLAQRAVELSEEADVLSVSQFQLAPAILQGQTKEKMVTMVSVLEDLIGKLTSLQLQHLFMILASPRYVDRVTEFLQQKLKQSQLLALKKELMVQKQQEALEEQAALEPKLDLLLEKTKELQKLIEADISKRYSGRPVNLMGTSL
Sequence of UniProt Q8IWX8 (Q8IWX8 whole entry, looked up): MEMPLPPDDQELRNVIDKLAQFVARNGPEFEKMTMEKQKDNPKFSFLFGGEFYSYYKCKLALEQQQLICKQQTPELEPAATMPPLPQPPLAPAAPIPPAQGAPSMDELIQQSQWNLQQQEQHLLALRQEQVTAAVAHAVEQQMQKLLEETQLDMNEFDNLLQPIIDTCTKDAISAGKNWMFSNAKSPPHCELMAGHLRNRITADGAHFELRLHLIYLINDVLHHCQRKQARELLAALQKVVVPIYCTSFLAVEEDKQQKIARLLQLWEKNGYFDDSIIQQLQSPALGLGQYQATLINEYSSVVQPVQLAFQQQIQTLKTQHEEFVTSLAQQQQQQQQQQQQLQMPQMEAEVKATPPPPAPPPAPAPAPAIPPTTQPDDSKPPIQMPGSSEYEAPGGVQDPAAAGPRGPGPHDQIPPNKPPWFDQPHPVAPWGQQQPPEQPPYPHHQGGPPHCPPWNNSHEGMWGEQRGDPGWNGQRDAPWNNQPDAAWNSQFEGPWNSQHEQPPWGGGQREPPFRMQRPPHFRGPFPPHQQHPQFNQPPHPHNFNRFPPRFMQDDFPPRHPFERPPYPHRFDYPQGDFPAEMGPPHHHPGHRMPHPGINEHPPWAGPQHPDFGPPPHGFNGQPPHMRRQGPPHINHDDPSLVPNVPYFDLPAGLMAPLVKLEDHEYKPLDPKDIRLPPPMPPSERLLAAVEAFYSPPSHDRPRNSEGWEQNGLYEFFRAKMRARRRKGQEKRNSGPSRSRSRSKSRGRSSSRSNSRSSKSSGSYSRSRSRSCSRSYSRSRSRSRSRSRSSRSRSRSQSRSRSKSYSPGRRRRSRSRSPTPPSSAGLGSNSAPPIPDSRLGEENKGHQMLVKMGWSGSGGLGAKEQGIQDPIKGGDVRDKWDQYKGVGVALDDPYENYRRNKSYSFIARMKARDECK
Sequence of UniProt Q8N684 (Q8N684 whole entry, looked up): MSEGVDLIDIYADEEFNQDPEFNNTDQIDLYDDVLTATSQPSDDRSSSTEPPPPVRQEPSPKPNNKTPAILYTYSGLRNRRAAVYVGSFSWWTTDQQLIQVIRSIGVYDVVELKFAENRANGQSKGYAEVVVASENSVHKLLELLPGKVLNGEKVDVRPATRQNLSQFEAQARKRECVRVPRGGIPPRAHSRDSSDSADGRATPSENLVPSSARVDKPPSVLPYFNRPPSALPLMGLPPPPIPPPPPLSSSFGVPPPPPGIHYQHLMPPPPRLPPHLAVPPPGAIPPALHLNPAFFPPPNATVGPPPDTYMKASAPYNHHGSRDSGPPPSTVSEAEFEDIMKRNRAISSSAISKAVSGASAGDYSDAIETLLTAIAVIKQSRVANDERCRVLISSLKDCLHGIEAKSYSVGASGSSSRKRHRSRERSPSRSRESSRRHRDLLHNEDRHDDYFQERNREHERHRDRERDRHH
Sequence of UniProt P46108 (P46108 whole entry, looked up): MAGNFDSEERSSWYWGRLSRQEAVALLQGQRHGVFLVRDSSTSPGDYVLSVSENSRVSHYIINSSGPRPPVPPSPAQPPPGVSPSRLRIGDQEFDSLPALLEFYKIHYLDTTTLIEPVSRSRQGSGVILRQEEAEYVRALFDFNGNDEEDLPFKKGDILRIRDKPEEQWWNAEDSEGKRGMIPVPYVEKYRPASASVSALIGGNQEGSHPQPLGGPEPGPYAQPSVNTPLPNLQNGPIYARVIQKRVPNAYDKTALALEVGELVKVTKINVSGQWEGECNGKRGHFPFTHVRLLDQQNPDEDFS
Sequence of UniProt O95319 (O95319 whole entry, looked up): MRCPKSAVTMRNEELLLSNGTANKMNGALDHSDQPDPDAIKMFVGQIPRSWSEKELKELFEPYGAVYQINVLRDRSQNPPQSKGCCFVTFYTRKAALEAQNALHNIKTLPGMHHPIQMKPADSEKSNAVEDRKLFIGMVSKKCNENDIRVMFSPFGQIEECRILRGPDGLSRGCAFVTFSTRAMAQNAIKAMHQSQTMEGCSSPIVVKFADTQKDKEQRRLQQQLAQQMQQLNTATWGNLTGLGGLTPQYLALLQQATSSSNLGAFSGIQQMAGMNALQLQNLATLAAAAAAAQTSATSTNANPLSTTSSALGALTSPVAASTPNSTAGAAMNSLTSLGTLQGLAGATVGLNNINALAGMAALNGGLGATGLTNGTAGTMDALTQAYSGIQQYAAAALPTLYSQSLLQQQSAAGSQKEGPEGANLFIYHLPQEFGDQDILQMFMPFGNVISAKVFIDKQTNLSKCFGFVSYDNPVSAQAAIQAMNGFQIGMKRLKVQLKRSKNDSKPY
Sequence of UniProt P00915 (P00915 whole entry, looked up): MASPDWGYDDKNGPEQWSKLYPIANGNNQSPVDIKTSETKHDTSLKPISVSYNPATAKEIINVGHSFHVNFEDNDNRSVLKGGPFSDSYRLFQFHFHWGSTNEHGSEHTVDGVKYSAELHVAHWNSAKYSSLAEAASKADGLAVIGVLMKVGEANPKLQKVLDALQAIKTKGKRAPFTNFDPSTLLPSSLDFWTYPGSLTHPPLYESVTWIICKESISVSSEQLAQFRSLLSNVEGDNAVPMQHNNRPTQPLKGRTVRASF
Sequence of UniProt P42575 (P42575 whole entry, looked up): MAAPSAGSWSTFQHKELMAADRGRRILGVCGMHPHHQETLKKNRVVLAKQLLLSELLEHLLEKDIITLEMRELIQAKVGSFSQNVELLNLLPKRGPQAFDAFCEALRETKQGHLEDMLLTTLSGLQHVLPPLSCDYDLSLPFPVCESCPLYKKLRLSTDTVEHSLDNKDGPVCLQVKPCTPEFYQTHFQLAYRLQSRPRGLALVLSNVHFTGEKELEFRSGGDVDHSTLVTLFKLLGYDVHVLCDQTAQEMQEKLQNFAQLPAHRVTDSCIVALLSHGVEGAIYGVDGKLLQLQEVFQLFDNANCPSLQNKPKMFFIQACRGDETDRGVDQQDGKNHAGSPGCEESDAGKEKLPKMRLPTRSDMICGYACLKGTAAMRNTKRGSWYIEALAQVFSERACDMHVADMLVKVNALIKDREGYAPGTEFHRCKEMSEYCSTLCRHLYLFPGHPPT
Sequence of UniProt Q14790 (Q14790 whole entry, looked up): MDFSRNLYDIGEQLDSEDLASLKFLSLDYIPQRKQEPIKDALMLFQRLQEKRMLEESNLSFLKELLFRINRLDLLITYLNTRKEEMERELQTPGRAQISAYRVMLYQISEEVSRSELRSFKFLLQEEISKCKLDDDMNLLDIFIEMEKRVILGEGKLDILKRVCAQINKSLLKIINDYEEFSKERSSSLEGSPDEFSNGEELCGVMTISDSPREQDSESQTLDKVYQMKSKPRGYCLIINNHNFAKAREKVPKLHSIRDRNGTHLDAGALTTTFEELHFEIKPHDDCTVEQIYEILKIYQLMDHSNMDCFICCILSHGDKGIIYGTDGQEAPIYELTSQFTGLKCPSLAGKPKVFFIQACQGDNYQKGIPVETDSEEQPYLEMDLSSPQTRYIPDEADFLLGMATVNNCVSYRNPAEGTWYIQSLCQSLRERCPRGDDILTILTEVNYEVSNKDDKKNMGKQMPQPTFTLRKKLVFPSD
Sequence of UniProt Q9H444 (Q9H444 whole entry, looked up): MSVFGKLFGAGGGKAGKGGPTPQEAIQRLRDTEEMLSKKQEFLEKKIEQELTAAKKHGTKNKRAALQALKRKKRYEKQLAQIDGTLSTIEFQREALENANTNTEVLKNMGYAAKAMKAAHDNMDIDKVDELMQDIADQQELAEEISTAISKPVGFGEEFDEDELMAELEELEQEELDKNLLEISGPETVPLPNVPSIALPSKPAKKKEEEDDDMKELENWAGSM
Sequence of UniProt Q9P031 (Q9P031 whole entry, looked up): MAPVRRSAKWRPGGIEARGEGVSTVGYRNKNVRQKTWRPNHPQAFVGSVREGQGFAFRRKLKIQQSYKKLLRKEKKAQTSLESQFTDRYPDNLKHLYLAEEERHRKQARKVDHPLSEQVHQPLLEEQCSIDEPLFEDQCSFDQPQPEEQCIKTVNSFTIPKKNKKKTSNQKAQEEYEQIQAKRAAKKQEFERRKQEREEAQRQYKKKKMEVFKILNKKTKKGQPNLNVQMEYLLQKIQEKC

Target	log2 fold change [1]	log2 fold change [2]	log2 fold change [3]	log2 fold change [4]	log2 fold change (Nexturastat A)	log2 fold change (vemurafenib)	log2 fold change [5]	log2 fold change [6]	log2 fold change (givinostat)	log2 fold change (barasertib)	log2 fold change [7]	log2 fold change (volasertib)	log2 fold change [8]	log2 fold change (epoxomicin)	log2 fold change [9]	log2 fold change [10]	log2 fold change [11]	log2 fold change (rosiglitazone)	log2 fold change [12]	log2 fold change [13]
CRK (UniProt P46108)	-0.814 (active)	-0.019	0.015	0.091	-0.006	0.048	0.009	-0.008	0.002	0.046	-0.059	-0.085	0.005	0.026	0.002	-0.039	0.002	0.033	-0.028	-0.022
CCDC59 (UniProt Q9P031)	-0.067	-0.017	-0.144	-0.213	0.549 (active)	-0.037	0.008	0.113	0.086	-0.013	0.065	0.186	-0.006	-0.067	-0.013	0.088	-0.08	-0.064	0.394	0.176
CDK5RAP3 isoform 4 (UniProt Q96JB5)	0.018	-0.035	0.008	0.015	0.051	0.044	0.077	-0.015	0.109	0.029	-0.056	-0.296 (active)	0	0.021	-0.044	-0.007	0.033	0.055	-0.024	-0.002
CDC42EP1 (UniProt Q00587)	-0.005	0.034	-0.002	0.073	0.022	0.011	-0.022	0.075	0.15	-0.004	-0.005	0.058	0.057	0.032	-0.096	-0.051	-0.016	0.093	0.039	-0.554 (active)
CHAMP1 (UniProt Q96JM3)	-0.003	-0.018	0.005	-0.012	0.011	-0.01	-0.011	-0.003	0.032	0.027	-0.035	-0.357 (active)	0.181	0.016	-0.038	-0.095	0.014	0.063	0.038	-0.302
CASTOR2 (UniProt A6NHX0)	-0.015	-0.01	0.037	0.033	-0.085	0.046	-0.465 (active)	-0.021	0.041	0.01	0.025	0.254	-0.042	0.061	-0.024	0.123	-0.035	0.034	-0.022	0.066
CELF2 isoform 3 (UniProt O95319)	0.075	0.01	0.112	-0.006	-0.025	0.065	0.005	-0.02	-0.008	0.001	0.115	-0.028	0.02	0.018	-0.027	0.103	0.006	-0.049	-0.04	0.111
CASP8 isoform 9 (UniProt Q14790)	-0.054	-0.092	0.017	-0.049	0.064	0	0.177	0.114	0.115	0	0.025	-0.489 (active)	0.065	0.052	0.025	-0.019	0	-0.034	-0.026	-0.082
CPSF7 isoform 3 (UniProt Q8N684)	0.015	0.001	0.014	0.012	-0.003	0.018	0.007	-0.016	0.01	-0.044	0.077	0.039	0.053	-0.042	0.004	-0.015	-0.014	-0.029	-0.001	0.006
CERT isoform 3 (UniProt Q9Y5P4)	0.154	-0.103	-0.039	-0.001	-0.048	0.101	0.061	0.02	-0.027	-0.002	0.06	0.044	0.07	0.058	-0.023	-0.057	-0.019	-0.017	-0.127	0.279 (active)
CHMP4B (UniProt Q9H444)	0.181	0.008	-0.073	0.007	-0.04	-0.036	-0.126	-0.02	-0.061	0.001	-0.05	0.062	-0.044	-0.008	0.043	-0.065	-0.053	-0.031	-0.057	-0.033
CA1 (UniProt P00915)	-0.028	-0.008	0.03	0.014	-0.051	0.048	0.016	-0.039	-0.021	0.008	0	-0.02	0.01	0.016	0.003	0.042	-0.002	0.045	-0.034	0.134
CASP2 (UniProt P42575)	0.025	0.001	0.215	0.056	0.004	0.026	0.193	0.086	0.039	0.026	0.058	0.112	0.078	0.024	-0.016	-0.153	0.031	0.072	0.008	-0.08
CES2 isoform 4 (UniProt O00748)	-0.003	-0.072	0.005	-0.065	0.058	-0.029	-0.105	0.003	0.021	0.022	0.033	0.108	0.1	-0.168	0.187	-0.012	-0.02	0.023	0.034	0.054
CHERP (UniProt Q8IWX8)	-0.042	-0.088	-0.053	0.003	-0.006	0.018	0.127	0.075	0.107	0.055	-0.162	-0.888 (active)	-0.014	0.064	-0.024	0.022	0.041	-0.004	0.102	-0.05
CDC26 (UniProt Q8NHZ8)	-0.026	0.029	-0.025	0.021	0.067	0.534 (active)	-0.048	0.056	0.056	0.007	0.06	0.037	-0.068	-0.031	0.085	0.003	0.158	-0.008	0.107	0.131
